The list shows a part of the results. Activity calls are given as the source filed them. Unless noted, no stated cut-off is given here; in the data, active means inhibition above about 30%; inactive means the rest.
What was measured:
[1] = biological target: Nuclear receptor coactivator 3 (Homo sapiens) (UniProt Q9Y6Q9); test: NCOA3 GAL4-fusion reporter inhibition – cell-based, luminescence, quadruplicate, confirmation (AID 588792;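 active means mean inhibition over 43.08%, the solvent-only control mean plus 3 SD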;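 further: 0% = DMSO treated cells and 100% = gossypol at 36 µM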); conditions: HEK293 GAL4-SRC3 luciferase reporter, at 3.6 µM, stronger effect = higher value
Chain of Nuclear receptor coactivator 3 (Homo sapiens) (Q9Y6Q9 whole entry, looked up, the tested form may be a part): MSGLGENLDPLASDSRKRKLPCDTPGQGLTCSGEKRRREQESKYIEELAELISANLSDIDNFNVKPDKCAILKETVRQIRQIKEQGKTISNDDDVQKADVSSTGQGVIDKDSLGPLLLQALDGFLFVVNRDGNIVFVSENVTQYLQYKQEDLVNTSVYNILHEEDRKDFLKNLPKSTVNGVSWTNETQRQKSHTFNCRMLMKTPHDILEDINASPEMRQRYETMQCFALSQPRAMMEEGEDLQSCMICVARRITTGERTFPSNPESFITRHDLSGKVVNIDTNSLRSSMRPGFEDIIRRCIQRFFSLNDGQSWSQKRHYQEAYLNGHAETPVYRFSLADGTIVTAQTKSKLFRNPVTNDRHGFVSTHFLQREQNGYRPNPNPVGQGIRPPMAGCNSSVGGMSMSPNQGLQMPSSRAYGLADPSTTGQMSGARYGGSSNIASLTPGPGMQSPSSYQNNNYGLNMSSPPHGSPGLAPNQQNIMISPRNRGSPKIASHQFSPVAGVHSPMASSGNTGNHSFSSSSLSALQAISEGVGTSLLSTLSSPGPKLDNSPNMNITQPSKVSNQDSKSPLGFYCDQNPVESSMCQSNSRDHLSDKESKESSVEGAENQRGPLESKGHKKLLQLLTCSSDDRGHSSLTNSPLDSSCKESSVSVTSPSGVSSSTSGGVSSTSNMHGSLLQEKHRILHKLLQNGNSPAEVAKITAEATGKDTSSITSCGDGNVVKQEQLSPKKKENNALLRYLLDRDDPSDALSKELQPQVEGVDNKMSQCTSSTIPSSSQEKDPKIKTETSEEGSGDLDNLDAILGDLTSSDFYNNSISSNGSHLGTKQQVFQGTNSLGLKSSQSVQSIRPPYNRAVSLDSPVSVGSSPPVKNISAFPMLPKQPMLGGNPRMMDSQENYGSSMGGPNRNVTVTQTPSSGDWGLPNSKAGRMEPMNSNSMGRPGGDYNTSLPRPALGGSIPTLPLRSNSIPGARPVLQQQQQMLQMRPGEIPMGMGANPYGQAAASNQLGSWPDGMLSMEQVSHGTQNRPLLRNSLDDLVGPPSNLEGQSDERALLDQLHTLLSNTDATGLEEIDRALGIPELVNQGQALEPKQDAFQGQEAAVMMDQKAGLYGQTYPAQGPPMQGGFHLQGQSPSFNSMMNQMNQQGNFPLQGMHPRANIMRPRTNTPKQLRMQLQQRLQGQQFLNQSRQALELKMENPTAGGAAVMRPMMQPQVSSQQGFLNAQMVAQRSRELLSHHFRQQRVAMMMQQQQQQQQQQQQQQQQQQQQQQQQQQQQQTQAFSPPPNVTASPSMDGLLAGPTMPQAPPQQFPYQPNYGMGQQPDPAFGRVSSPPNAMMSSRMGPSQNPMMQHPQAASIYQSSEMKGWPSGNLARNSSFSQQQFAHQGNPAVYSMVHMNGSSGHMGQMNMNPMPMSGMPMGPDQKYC

[2] = tested on: transactivating tegument protein VP16 (Human herpesvirus 1), Gal4-VP16 luciferase reporter; test: repression of VP16-driven luciferase reporter – cell-based, luminescence, high throughput, counter-screen for SRC3 inhibitor project (AID 588794); conditions: mammalian cells, at 3.6 µM, stronger effect = higher value
[3] = biological target: Nuclear receptor coactivator 1 (Homo sapiens) (UniProt Q15788); test: NCOA1 GAL4-fusion reporter inhibition – cell-based, luminescence, quadruplicate, confirmation (AID 588820;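 active means mean inhibition above 46.68%, the untreated control wells mean plus 3 SD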;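 further: 0% = DMSO wells and 100% = gossypol 36 µM treated wells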); conditions: HEK293 GAL4-SRC1 luciferase reporter, at 3.6 µM, stronger effect = higher value
Chain of Nuclear receptor coactivator 1 (Homo sapiens) (Q15788 whole entry, looked up, the tested form may be a part): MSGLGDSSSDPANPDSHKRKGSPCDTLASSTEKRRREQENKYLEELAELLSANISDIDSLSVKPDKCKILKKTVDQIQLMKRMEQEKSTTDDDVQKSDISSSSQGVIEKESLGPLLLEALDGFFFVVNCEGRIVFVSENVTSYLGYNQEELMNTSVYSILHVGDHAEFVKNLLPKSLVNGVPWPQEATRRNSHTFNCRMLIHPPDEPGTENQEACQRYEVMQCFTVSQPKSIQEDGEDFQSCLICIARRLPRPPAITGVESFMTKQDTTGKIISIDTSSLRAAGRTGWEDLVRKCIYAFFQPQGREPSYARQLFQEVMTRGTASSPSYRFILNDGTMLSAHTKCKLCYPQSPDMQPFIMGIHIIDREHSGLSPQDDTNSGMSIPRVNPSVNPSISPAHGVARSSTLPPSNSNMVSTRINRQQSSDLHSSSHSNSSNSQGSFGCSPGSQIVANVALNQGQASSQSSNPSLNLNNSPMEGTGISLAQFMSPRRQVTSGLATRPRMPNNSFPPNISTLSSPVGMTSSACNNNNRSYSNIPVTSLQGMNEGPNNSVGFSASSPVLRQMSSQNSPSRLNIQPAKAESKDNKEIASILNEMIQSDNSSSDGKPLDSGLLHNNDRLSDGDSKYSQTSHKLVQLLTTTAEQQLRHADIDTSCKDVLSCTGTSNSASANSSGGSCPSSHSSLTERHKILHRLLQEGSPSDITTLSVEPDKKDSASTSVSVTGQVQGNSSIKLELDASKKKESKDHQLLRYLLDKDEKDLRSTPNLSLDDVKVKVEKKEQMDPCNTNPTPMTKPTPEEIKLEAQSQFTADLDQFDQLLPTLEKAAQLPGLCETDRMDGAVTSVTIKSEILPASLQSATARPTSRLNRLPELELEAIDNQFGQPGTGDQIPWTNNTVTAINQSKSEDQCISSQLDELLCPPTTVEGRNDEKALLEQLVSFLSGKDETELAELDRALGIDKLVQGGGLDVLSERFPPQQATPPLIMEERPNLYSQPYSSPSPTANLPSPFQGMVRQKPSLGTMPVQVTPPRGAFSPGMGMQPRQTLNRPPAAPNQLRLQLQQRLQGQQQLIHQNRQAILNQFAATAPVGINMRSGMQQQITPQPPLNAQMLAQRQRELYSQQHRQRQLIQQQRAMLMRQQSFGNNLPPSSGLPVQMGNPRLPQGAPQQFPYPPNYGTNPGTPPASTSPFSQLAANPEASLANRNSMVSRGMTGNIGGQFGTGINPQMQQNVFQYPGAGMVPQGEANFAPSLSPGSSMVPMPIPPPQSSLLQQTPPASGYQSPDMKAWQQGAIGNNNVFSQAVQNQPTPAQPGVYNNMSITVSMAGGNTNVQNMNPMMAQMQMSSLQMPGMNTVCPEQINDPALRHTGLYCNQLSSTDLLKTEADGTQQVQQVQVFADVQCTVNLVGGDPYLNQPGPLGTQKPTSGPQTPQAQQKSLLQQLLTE

[4] = repression of VP16-driven luciferase reporter – cell-based, luminescence, high throughput, counter-screen for SRC1 inhibitor project (AID 588824; in the data active means inhibition above about 25%); conditions: cell-based VP16 transactivation luciferase luminescence; at 3.6 µM; stronger effect = higher value
[5] = StAR promoter reporter inhibitors, counter-screen for LRH-1 inverse agonist project, cell-based, luminescence, high throughput (AID 651611; in the data active means inhibition above about 28%); conditions: StAR promoter luciferase reporter counterscreen, at 3.6 µM, stronger effect = higher value
[6] = biological target: Nuclear receptor subfamily 5 group A member 2 (Homo sapiens) (UniProt O00482); test: NR5A2 activity suppression in reporter cells – cell-based, luminescence, confirmation (AID 651613; in the data active means inhibition above about 42%;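 further: HEK293T cells co-transfected with LRH-1 and StAR promoter luciferase reporter; 0% = vehicle wells and 100% = parental cells lacking receptor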); conditions: cell-based LRH-1 luciferase reporter, inverse agonism; at 3.6 µM; stronger effect = higher value
Chain of Nuclear receptor subfamily 5 group A member 2 (Homo sapiens) (O00482 whole entry, looked up): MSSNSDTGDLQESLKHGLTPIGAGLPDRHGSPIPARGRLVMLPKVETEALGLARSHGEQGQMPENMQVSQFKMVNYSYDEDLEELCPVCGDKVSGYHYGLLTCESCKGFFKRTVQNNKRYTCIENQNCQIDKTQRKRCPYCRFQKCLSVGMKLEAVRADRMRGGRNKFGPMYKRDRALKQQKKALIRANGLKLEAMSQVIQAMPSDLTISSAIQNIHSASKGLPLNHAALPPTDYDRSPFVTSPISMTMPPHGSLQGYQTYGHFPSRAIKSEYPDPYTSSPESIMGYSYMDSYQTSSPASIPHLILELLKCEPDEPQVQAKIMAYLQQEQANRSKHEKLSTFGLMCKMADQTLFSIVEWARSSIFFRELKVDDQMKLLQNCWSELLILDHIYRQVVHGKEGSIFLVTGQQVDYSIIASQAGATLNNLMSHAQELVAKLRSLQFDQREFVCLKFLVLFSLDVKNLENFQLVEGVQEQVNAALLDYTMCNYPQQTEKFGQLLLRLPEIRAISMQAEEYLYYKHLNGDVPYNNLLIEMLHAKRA

[7] = biological target: Steroidogenic factor 1 (Homo sapiens) (UniProt Q13285); test: inverse agonism at SF1 nuclear receptor – cell-based, luminescence, high throughput, counter-screen for LRH-1 inverse agonist project (AID 651614; in the data active means inhibition above about 44%;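 further: cells cotransfected with StAR promoter reporter and SF1 expression vector; 0% = vehicle on cells with receptor and 100% = vehicle on cells lacking receptor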); conditions: cell-based SF1 luciferase reporter, at 3.6 µM, stronger effect = higher value
Chain of Steroidogenic factor 1 (Homo sapiens) (Q13285 whole entry, looked up, the tested form may be a part): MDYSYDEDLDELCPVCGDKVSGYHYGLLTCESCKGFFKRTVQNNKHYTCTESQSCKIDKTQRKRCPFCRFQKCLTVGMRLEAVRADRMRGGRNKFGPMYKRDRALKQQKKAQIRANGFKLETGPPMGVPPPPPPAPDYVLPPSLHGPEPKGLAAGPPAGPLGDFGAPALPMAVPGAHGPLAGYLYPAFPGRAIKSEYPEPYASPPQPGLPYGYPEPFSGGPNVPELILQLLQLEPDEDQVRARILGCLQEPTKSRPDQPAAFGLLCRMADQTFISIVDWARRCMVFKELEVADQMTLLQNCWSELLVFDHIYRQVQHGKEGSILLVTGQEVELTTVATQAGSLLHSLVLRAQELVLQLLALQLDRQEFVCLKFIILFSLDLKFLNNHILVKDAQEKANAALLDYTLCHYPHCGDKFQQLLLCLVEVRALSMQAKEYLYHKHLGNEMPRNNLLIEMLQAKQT

[8] = compounds suppressing VP16-driven luciferase signal – cell-based, luminescence, high throughput, counter-screen for LRH-1 inverse agonist project (AID 651615; in the data active means inhibition above about 33%); conditions: Gal4-VP16 luciferase reporter cells, at 3.6 µM, stronger effect = higher value
[9] = biological target: Photoreceptor-specific nuclear receptor (Homo sapiens) (UniProt Q9Y5X4); test: retest of NR2E3-NCOR disrupting agonists – cell-based, luminescence, CHO-S two-hybrid, confirmation (AID 624378;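 active means average inhibition above a cutoff equal to the mean inhibition of all tested compounds plus one SD, cut at about 70% in these data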;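 further: 0% = DMSO in NR2E3 cells and 100% = DMSO in cells lacking NR2E3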); conditions: CHO-S mammalian two-hybrid NR2E3-NCOR, luciferase luminescence; at 3.98 µM; stronger effect = higher value
Chain of Photoreceptor-specific nuclear receptor (Homo sapiens) (Q9Y5X4 whole entry, looked up): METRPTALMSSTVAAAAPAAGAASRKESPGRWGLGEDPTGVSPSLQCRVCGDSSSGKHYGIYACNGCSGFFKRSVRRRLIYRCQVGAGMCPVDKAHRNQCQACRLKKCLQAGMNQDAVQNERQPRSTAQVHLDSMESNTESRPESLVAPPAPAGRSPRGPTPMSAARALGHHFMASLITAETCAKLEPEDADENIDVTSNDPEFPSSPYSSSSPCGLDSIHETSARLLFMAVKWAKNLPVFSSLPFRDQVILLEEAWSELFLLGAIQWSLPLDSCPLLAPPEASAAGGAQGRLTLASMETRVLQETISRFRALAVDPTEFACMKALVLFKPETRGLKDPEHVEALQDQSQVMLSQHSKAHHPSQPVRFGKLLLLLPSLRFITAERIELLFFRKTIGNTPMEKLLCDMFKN

[10] = nonselective effects on VP16 transactivation – cell-based, luminescence, CHO-S, high throughput, counter-screen for NR2E3 agonist project, confirmation (AID 624379;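 active means mean inhibition above a cutoff equal to the average over all tested compounds plus one standard deviation, cut at about 70% in these data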;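 further: 0% = DMSO with VP16-transfected cells and 100% = DMSO with cells lacking VP16; higher means less reporter light so more repression of VP16 activity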); conditions: CHO-S GAL4-VP16 luciferase reporter, at 3.98 µM, stronger effect = higher value
[11] = tested on: transactivating tegument protein VP16 (Human herpesvirus 1); test: compounds suppressing VP16-driven luciferase signal – cell-based, luminescence, single concentration, counter-screen for SRC2 inhibitor project (AID 652007; in the data active means inhibition above about 36%); conditions: cell-based VP16 transactivation luciferase reporter, at 8.9 µM, stronger effect = higher value
[12] = biological target: Nuclear receptor coactivator 2 (Homo sapiens) (UniProt Q15596); test: inhibition of GAL4-SRC2 driven luciferase expression – cell-based, luminescence, HEK293, triplicate, confirmation (AID 652008;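 active means mean inhibition above 46.5%, the solvent-only control mean plus 3 SD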;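 further: 0% = DMSO-treated cells and 100% = Gossypol at 36 µM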); conditions: HEK293 GAL4-SRC2 luciferase reporter, at 8.9 µM, stronger effect = higher value
[13] = VP16-driven transactivation reporter suppression – cell-based, luminescence, HEK293, counter-screen for COUP-TFII antagonist project (AID 687007; in the data active means inhibition above about 13%); conditions: HEK293 Gal4-VP16 luciferase reporter, at 8.5 µM, stronger effect = higher value
[14] = biological target: COUP transcription factor 2 (Homo sapiens) (UniProt P24468); test: retest of COUP-TFII reporter suppressors – cell-based, luciferase reporter, HEK293, triplicate, confirmation (AID 687008;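 active means mean inhibition over three repeats above a set limit taken from the earlier primary screen, cut at about 38% in these data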;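 further: 100% = cells given the luciferase reporter alone without the COUP-TF2 vector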); conditions: HEK293 NGFI-A luciferase reporter, luminescence; at 8.5 µM; stronger effect = higher value
Chain of COUP transcription factor 2 (Homo sapiens) (P24468 whole entry, looked up): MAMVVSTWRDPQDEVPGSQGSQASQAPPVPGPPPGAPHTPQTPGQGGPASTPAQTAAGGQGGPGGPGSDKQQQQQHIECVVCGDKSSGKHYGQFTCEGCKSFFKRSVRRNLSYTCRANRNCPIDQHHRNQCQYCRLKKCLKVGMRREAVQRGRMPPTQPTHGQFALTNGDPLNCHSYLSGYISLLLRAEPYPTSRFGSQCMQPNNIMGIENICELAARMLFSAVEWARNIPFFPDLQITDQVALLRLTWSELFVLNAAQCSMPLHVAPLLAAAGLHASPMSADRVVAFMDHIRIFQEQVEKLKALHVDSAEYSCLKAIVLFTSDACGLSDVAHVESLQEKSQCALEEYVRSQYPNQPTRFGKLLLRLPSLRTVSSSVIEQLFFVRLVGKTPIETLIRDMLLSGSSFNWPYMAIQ

Measured: inhibition

CCOc1ccc(-c2c(C)n(-c3ccc(OCC)cc3)c3[n+]2CCCCC3)cc1
active: [1] 96.3% | [2] 89% | [3] 74% | [4] 87.2%

Cc1cccc(C)c1-n1nnnc1C(CCc1ccccc1)N1CCC(n2c(=O)[nH]c3ccccc32)CC1 (centres undefined)
active: [2] 49.2% | [4] 51.8%
inactive: [1] 40.6% | [3] 20.7%

Cc1cc(-c2ccccc2)cc(-c2ccccc2)[n+]1CCc1ccccc1
active: [2] 52.1% | [4] 51.7% | [5] 51.1% | [6] 91.6% | [7] 75.2% | [8] 73.2%
inactive: [1] 37.8% | [3] 27.1%

CC1C(OC(=O)CCC(=O)NC(C)(C)CO)O[C@H]2OC3(C)CC[C@H]4[C@H](C)CCC1C24OO3 (some centres undefined)
active: [1] 55.9% | [2] 79.9% | [3] 51.9% | [4] 81.2% | [5] 76.2% | [6] 101% | [7] 91% | [8] 84%

COC(=O)[C@]12OC[C@]34C([C@@H](O)[C@@H]1O)[C@]1(C)CC(=O)C(O)=C(C)[C@@H]1C[C@H]3OC(=O)[C@H](O)[C@@H]24 (some centres undefined)
active: [1] 71.6% | [2] 64.2% | [4] 68.8%
inactive: [3] -32.4%

Cc1ccc(C[n+]2c(-c3ccc(C)cc3)cc(-c3ccc(C)cc3)cc2-c2ccc(C)cc2)cc1
active: [1] 91.3% | [2] 87.9% | [4] 84.7%
inactive: [3] 44.1%

CN(C)c1ccc(C(=O)N/N=C/C23CC[C@@H](O)CC2(O)CC[C@@H]2[C@@H]3CCC3(C)C(C4=CC(=O)OC4)CCC23O)cc1 (some centres undefined)
inactive: [1] 1.62% | [2] 23.4% | [3] -57.9% | [4] 7.1%

CN1CCN(c2ccc([N+](=O)[O-])c3no[n+]([O-])c23)CC1
active: [1] 98.6% | [2] 96.4% | [3] 93.7% | [4] 96% | [5] 97% | [6] 111% | [7] 98.9% | [8] 97.9%

Cc1cccc(C)c1-n1nnnc1C(c1cc2ccccc2o1)N1CCC(n2c(=O)[nH]c3ccccc32)CC1 (centres undefined)
active: [2] 41.3% | [4] 25.9%
inactive: [1] 23.8% | [3] 7.31%

CCC(C)NC(=O)CCC(=O)OC1O[C@H]2OC3(C)CC[C@H]4[C@H](C)CCC(C1C)C24OO3 (some centres undefined)
active: [1] 63.7% | [2] 83.6% | [3] 47.4% | [4] 82% | [5] 75% | [6] 102% | [7] 91.8% | [8] 84.7%

COc1cc2cc(C(=O)N3CC(COS(C)(=O)=O)c4ccc(O)cc43)[nH]c2c(OC)c1OC (centres undefined)
active: [1] 97.5% | [2] 96.2% | [3] 96% | [4] 95.7% | [5] 98% | [6] 111% | [7] 99.2% | [8] 98.2%

COc1cccc(C(c2nnnn2-c2ccc3c(c2)OCCO3)N2CCC(n3c(=O)[nH]c4ccccc43)CC2)c1OC (centres undefined)
active: [2] 35.9%
inactive: [1] 26.6% | [3] -22.4% | [4] 24.7%

CC(=NCc1ccc(F)cc1)c1c(O)n(C)c(=O)n(C)c1=O
inactive: [1] 11% | [3] 12.8%
active: [2] 49.6% | [4] 49.7% | [5] 39.6% | [6] 51.4% | [7] 73% | [8] 62.8%

C[C@]12CC[C@H](O)C[C@H]1CC[C@@H]1[C@@H]2C[C@@H](O)[C@]2(C)[C@@H](C3=CC(=O)OC3)CC[C@]12O
active: [1] 88.8% | [2] 65.8% | [4] 65.4% | [5] 94.8% | [6] 107% | [7] 96% | [8] 77.7%
inactive: [3] 13.8%

O=c1[nH]c2ccccc2n1C1CCN(C(c2ccnc3ccccc23)c2nnnn2-c2ccc3c(c2)OCCO3)CC1 (centres undefined)
inactive: [1] 8.29% | [2] 6.76% | [3] -26.3% | [4] 8.7%

Cc1[nH]nc2ccc(-c3cncc(OC[C@@H](N)Cc4c[nH]c5ccccc45)c3)cc12
active: [1] 98.5% | [2] 97.1% | [3] 93.5% | [4] 97.3%

Clc1ccc(C[n+]2c(-c3ccccc3)cc(-c3ccccc3)cc2-c2ccccc2)cc1
active: [1] 83.5% | [2] 66% | [3] 53.1% | [4] 73.6% | [5] 70.8% | [6] 110% | [7] 89.8% | [8] 94%

CC(C)c1oc(=O)cc2c1[C@@H](O)[C@H]1OC(=O)[C@@]3(C)CC[C@@H](O)[C@@]2(C)C13 (some centres undefined)
inactive: [1] 40.9% | [2] 7.55% | [3] -2.23% | [4] 10%
active: [5] 71.4% | [6] 86.2% | [7] 72.3% | [8] 53.6%

O=c1[nH]c2ccccc2n1C1CCN(C(c2ccccc2)c2nnnn2Cc2ccccc2)CC1 (centres undefined)
inactive: [2] 16.8% | [3] -21.5% | [4] 15.1% | [9] 30.7% | [10] 4.07%
active: [1] 64.1%

COc1cccc(C(c2nnnn2Cc2ccccc2)N2CCC(n3c(=O)[nH]c4ccccc43)CC2)c1OC (centres undefined)
inactive: [1] 25.4% | [2] 8.5% | [3] -25.2% | [4] 20.2%

CC(=O)c1c(C)n(C2CCCCC2)c2ccc(O)cc12
active: [1] 81.2% | [2] 58.5% | [3] 68.4% | [4] 60.2%

C=C1C(=O)[C@@]23C[C@H]4[C@@H]5[C@@]6(C)CCC[C@@]57[C@@H]2[C@@H](O)[C@@H]1C[C@H]3[C@H]7N4C6
inactive: [1] 3.71% | [2] 22% | [3] 26.6% | [4] 20.9%

CCOc1ccc(-c2cc(C)[n+](CCc3ccc(OC)c(OC)c3)c(-c3ccc(OCC)cc3)c2)cc1
active: [1] 53.6% | [2] 69.7% | [3] 60% | [4] 73.4% | [5] 70% | [6] 104% | [7] 92.3% | [8] 85.4%

O=c1[nH]c2ccccc2n1C1CCN(C(CCc2ccccc2)c2nnnn2Cc2ccccc2)CC1 (centres undefined)
inactive: [1] 34.6% | [3] 12%
active: [2] 40.3% | [4] 36.7%

COc1cc2c(cc1O)C[C@H]1NCCc3cc4c(c-2c31)OCO4
active: [2] 33.2% | [4] 40.2%
inactive: [1] 32.3% | [3] 22.1%

CC(C)CC(NC(=O)CCCNC(=O)CCC(=O)OC1O[C@H]2OC3(C)CC[C@H]4[C@H](C)CCC(C1C)C24OO3)C(=O)O (some centres undefined)
active: [1] 54.4% | [2] 77.2% | [3] 53.3% | [4] 76.9% | [5] 72.2% | [6] 101% | [7] 91% | [8] 86.4%

COc1ccc(-n2nnnc2C(CCc2ccccc2)N2CCC(n3c(=O)[nH]c4ccccc43)CC2)cc1 (centres undefined)
inactive: [1] 25.2% | [2] 8.54% | [3] 2.43% | [4] 9.95% | [6] 28.1% | [7] 30.3%
active: [5] 48.7% | [8] 33.6%

O=c1[nH]c2ccccc2n1C1CCN(C(c2cccc3ccccc23)c2nnnn2-c2ccc3c(c2)OCCO3)CC1 (centres undefined)
inactive: [1] 33.8% | [2] 12.5% | [3] -29.6% | [4] 10.9% | [6] 27.6% | [8] 27.7%
active: [5] 57.5% | [7] 44%

C[C@H]1[C@@H](OS(=O)(=O)O)C[C@@H]2C[C@H]([C@@H](O)c3cc(=O)[nH]c(=O)[nH]3)NC3=NC[C@H]1N32
active: [1] 88.3% | [2] 71% | [3] 58% | [4] 70.5% | [5] 92.3% | [6] 107% | [7] 95.2% | [8] 76.8%

CSCCC(c1nnnn1-c1ccc2c(c1)OCCO2)N1CCC(n2c(=O)[nH]c3ccccc32)CC1 (centres undefined)
inactive: [1] 15% | [2] 14.7% | [3] -22.6% | [4] 20.9%

CSCCC(c1nnnn1Cc1ccccc1)N1CCC(n2c(=O)[nH]c3ccccc32)CC1 (centres undefined)
active: [1] 52.8% | [2] 46.3% | [4] 44.5%
inactive: [3] 36.4%

Cc1ccc(-c2cc(-c3ccc(C)cc3)[n+](C)o2)cc1
active: [1] 62.4% | [2] 47.2% | [4] 47.1% | [6] 78.7% | [7] 65.7% | [8] 67.3%
inactive: [3] -3.35% | [5] 27.6%

CC[n+]1c(/C=C/N(C)c2ccccc2)sc2ccc(Cl)cc21
active: [2] 46.1% | [4] 48.8% | [6] 83.7% | [7] 73.4% | [8] 75%
inactive: [1] 28.9% | [3] 30.4% | [5] 23.7%

O=c1[nH]c2ccccc2n1C1CCN(C(c2ccccc2)c2nnnn2-c2ccc3c(c2)OCCO3)CC1 (centres undefined)
inactive: [1] 41.3% | [2] 14.1% | [3] -15.1% | [4] 16.1%

Cc1c2ccncc2c(C)c2c1[nH]c1ccccc12
inactive: [1] 24% | [3] 25.6%
active: [2] 45.9% | [4] 42.1%

CC(C)[C@H]1C(=O)O[C@H](C(C)C)C(=O)N(C)[C@@H](C(C)C)C(=O)O[C@H](C(C)C)C(=O)N(C)[C@@H](C(C)C)C(=O)O[C@H](C(C)C)C(=O)N1C
active: [1] 75% | [2] 86.1% | [3] 59.5% | [4] 84.9%

CCC(C)(O)C(=O)OC1C(=O)OC2CC3C(C)=CC(=O)C(O)C3(C)C3C4(O)OCC23C1C(C)C4O (centres undefined)
active: [1] 97.1% | [2] 96.7% | [3] 94.3% | [4] 96.4% | [9] 98.7% | [10] 86.9% | [5] 96.1% | [6] 109% | [7] 97.6% | [8] 96.8% | [11] 80.7% | [12] 74.8% | [13] 31.2% | [14] 90.8%

From PubChem BioAssay
